Where a name gives a salt, the structure may show the parent alone.
Tested on: Drosophila S2 cl14 SmoIP sensor cells
Test: normalized SmoIP GFP fluorescence (untreated unstimulated = 0%, untreated Hh-stimulated = 100%); higher = more Smo activation sensor fluorescence
Details: compound concentration: 2 uM, 24 h
[1] = stimulation: Hh conditioned medium (+Hh)
[2] = stimulation: mock conditioned medium (-Hh)
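Further: flow cytometry read-out as median GFP intensity of gated cells, compounds added 30 min before Hh-conditioned or mock medium, mock-treated cells serving as unstimulated baseline.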

Compound | normalized SmoIP GFP fluorescence [1] [%] | normalized SmoIP GFP fluorescence [2] [%]
Cc1cc(-c2ncc(CC(=O)Nc3ccc(-c4cnccn4)cn3)cc2C)ccn1 | 130 | -1.23
CC(C)NCC(O)COc1ccc(COCCOC(C)C)cc1 (centres undefined) [Bisoprolol-Fumarate] | 103 | 8.79
Cc1ccc(F)c(NC(=O)Nc2ccc(-c3cccc4[nH]nc(N)c34)cc2)c1 | 115 | 0.274
Cn1cc(-c2ccc3nnc(C(F)(F)c4ccc5ncccc5c4)n3n2)cn1 | 96.1 | -2.42
N#CC[C@H](C1CCCC1)n1cc(-c2ncnc3[nH]ccc23)cn1 | 112 | 1.03
Nc1cc(F)ccc1NC(=O)/C=C/c1cnn(C/C=C/c2ccccc2)c1 [rgfp966] | 112 | -0.775
COc1ccc(-c2ccc3c(N4CCOC[C@@H]4C)nc(N4CCOC[C@@H]4C)nc3n2)cc1CO | 61.4 | -2.96
Cc1c(Nc2ncccc2C(=O)O)cccc1C(F)(F)F [flunixin-meglumin] | 123 | -12.6
NC12CC3CC(CC(C3)C1)C2 [Amantadine-hydrochloride(Symmetrel)] | 110 | -4.08
NCCc1c[nH]cn1 [histamine-2hcl] | 104 | 1.21
C[C@H](Cc1cc2c(c(C(N)=O)c1)N(CCCO)CC2)NCCOc1ccccc1OCC(F)(F)F [Silodosin(Rapaflo)] | 83.5 | -7.81
Cc1ccccc1C(=O)Nc1ccc(C(=O)N2CCCC(O)c3cc(Cl)ccc32)c(C)c1 (centres undefined) | 111 | -6.61
COc1ccc(CNc2nc(N3CCC[C@H]3CO)ncc2C(=O)NCc2ncccn2)cc1Cl [avanafil] | 106 | -2.31
N[C@H]1C[C@@H]1c1ccc(-c2cccc(O)c2)cc1 | 102 | -4.81
Oc1cc(O)cc(/C=C/c2ccc(O)c(O)c2)c1 [piceatannol] | 114 | -2.08
Cc1cn(-c2cc(NC(=O)c3ccc(C)c(Nc4nccc(-c5cccnc5)n4)c3)cc(C(F)(F)F)c2)cn1 [Nilotinib] | 104 | -4.47
Cn1c(N2CCCCS2(=O)=O)nc(C(=O)NCc2ccc(F)cc2)c(O)c1=O | 99.7 | -2.42
CCCCCCCN(CC)CCCC(O)c1ccc(NS(C)(=O)=O)cc1 (centres undefined) [ibutilide-fumarate] | 108 | -6.16
CCS(=O)(=O)Nc1ccc2c(c1)/C(=C(/Nc1ccc(CN3CCCCC3)cc1)c1ccccc1)C(=O)N2 [Hesperadin] | 94.8 | 12.7
COc1cc2ncnc(Nc3ccc(F)c(Cl)c3)c2cc1OCCCN1CCOCC1 [Gefitinib] | 116 | -4.53
CC/C(=C(\c1ccccc1)c1ccc(OCCN(C)C)cc1)c1ccccc1 [Tamoxifen-Citrate(Nolvadex)] | 112 | -6.61
Cc1ccccc1C(=O)Nc1ccc(C(=O)N2CCCC(N(C)C)c3ccccc32)cc1 (centres undefined) [mozavaptan] | 105 | -2.08
Cc1cccc(-c2[nH]c(C(C)(C)C)nc2-c2ccc3nccnc3c2)n1 | 102 | -5.22
CC(C)CCN1c2nc(Nc3cc(F)c(O)c(F)c3)ncc2N(C)C(=O)C1C (centres undefined) | 144 | 1.61

Compound | normalized SmoIP GFP fluorescence [1] [%] | normalized SmoIP GFP fluorescence [2] [%]
CN1CCN(c2nc(C3=C(c4c[nH]c5ccccc45)C(=O)NC3=O)c3ccccc3n2)CC1 [sotrastaurin-aeb071] | 131 | 40.1
Nc1ccccc1NC(=O)c1ccc(CNc2nccc(-c3cccnc3)n2)cc1 [MGCD0103(Mocetinostat)] | 214 | 9
Cc1c(C(=O)Nc2ccc(N3C[C@@H](C)O[C@@H](C)C3)nc2)cccc1-c1ccc(OC(F)(F)F)cc1 | 114 | -12.2
Cc1onc(-c2ccccc2)c1-c1ccc(S(N)(=O)=O)cc1 [valdecoxib] | 104 | -5.49
CNC(=O)c1nn(C)c2c1C(C)(C)Cc1cnc(Nc3ccc(N4CCN(C)CC4)cc3)nc1-2 | 107 | -11.7
Oc1cc(O)c(Cl)cn1 [gimeracil] | 107 | -6.97
CN1CCc2c(c3ccccc3n2Cc2ccc(C(=O)NO)cc2)C1 [tubastatin-a-hcl] | 101 | -1.83
Nc1cc(C(F)(F)F)c(-c2cc(N3CCOCC3)nc(N3CCOCC3)n2)cn1 | 68 | -8.9
O=c1oc2cc(O)ccc2s1 [tioxolone] | 169 | -1.83
CCn1c(-c2nonc2N)nc2c(C#CC(C)(C)O)ncc(OC[C@H]3CCCNC3)c21 | 98.8 | -8.56
COc1cc2ncnc(Nc3ccc(Cl)cc3F)c2cc1OC | 99.3 | -4.13
O=[N+]([O-])c1ccc2c(c1)S(=O)(=O)C=C2 [stattic] | 116 | -1.74
C[C@@H](NCCCc1cccc(C(F)(F)F)c1)c1cccc2ccccc12 [Cinacalcet-hydrochloride] | 104 | 5.98
CCN1CCN(c2ccc(Nc3cc(N(C)C(=O)Nc4c(Cl)c(OC)cc(OC)c4Cl)ncn3)cc2)CC1 | 111 | -12.7
CC1(C)CC(=O)c2c(C(F)(F)F)nn(-c3ccc(C(N)=O)c(N[C@H]4CC[C@H](O)CC4)c3)c2C1 | 178 | 12.3
Cc1cc(C)c2c(c1)[C@@H](N(Cc1cc(C(F)(F)F)cc(C(F)(F)F)c1)c1nnn(C)n1)CCCN2CC1CCC(C(=O)O)CC1 (some centres undefined) | 105 | -5.15
CCCC(=O)Nc1ccc(OCC(O)CNC(C)C)c(C(C)=O)c1 (centres undefined) [acebutolol-hcl] | 106 | -3.5
CCCCCCCCCCCCc1ccc(S(=O)(=O)Nc2nncs2)cc1 | 111 | 1.03
Nc1ncnc2c1c(-c1cccc(OCc3ccccc3)c1)cn2C1CC(CN2CCCC2)C1 (centres undefined) | 117 | 5.45
C[C@H](Oc1cc(-c2cnn(C3CCNCC3)c2)cnc1N)c1c(Cl)ccc(F)c1Cl [s-crizotinib] | 114 | 7.39
COc1ccc2c(Oc3ccc(NC(=O)c4c(C)n(CC(C)(C)O)n(-c5ccccc5)c4=O)nc3)ccnc2c1 | 158 | -1.11
Cc1cc(Cl)ccc1OCCCC(=O)NO [Droxinostat] | 95.2 | -5.76
CNCc1ccc(-c2cc(-c3nc(-c4ccc(S(=O)(=O)C(C)C)cc4)cnc3N)on2)cc1 | 123 | 28.9
O=C(C[S+]([O-])Cc1ccco1)NC/C=C\COc1cc(CN2CCCCC2)ccn1 (centres undefined) [lafutidine] | 113 | -9.85

Compound | normalized SmoIP GFP fluorescence [1] [%] | normalized SmoIP GFP fluorescence [2] [%]
CN1CCN(C(c2ccccc2)c2ccccc2)CC1 [cyclizine-2hcl] | 104 | -5.15
Cc1ccc(NC(=O)c2ccc(CN3CCN(C)CC3)cc2)cc1Nc1nc(-c2cccnc2)cs1 [Masitinib-(AB1010)] | 113 | 20.6
Cn1c(=O)n(-c2ccc(C(C)(C)C#N)cc2)c2c3cc(-c4cnc5ccccc5c4)ccc3ncc21 | 113 | -5.01
CN(C)CCC(c1ccc(Cl)cc1)c1ccccn1 (centres undefined) [Chlorpheniramine-maleate] | 106 | -12.2
C[C@H]1c2cccc(O)c2C(=O)C2=C(O)[C@]3(O)C(=O)C(C(N)=O)=C(O)[C@@H](N(C)C)[C@@H]3[C@@H](O)[C@@H]21 [doxycycline-hcl] | 101 | -1.63
CCNC(=O)Nc1ccc(-c2nc3c(c(N4CCOC[C@@H]4C)n2)CCN(C2COC2)C3)cc1 | 93.3 | -0.151
COc1ccccc1N1CCN(CCCNc2cc(=O)n(C)c(=O)n2C)CC1 [urapidil-hydrochloride] | 110 | -7.96
N#C/C(=C(/N)Sc1ccc(N)cc1)c1ccccc1C(F)(F)F | 131 | 10.2
CCN1CCN(Cc2ccc(Nc3ncc(F)c(-c4cc(F)c5nc(C)n(C(C)C)c5c4)n3)nc2)CC1 | 158 | 50.1
CO[C@H]1C[C@@H]2CC[C@@H](C)[C@@](O)(O2)C(=O)C(=O)N2CCCC[C@H]2C(=O)O[C@H]([C@H](C)C[C@@H]2CC[C@@H](O)[C@H](OC)C2)CC(=O)[C@H](C)/C=C(\C)[C@@H](O)[C@@H](OC)C(=O)[C@H](C)C[C@H](C)/C=C/C=C/C=C/1C [Rapamycin] | 26.9 | 19.1
CS(=O)(=O)CCNCc1ccc(-c2ccc3ncnc(Nc4ccc(OCc5cccc(F)c5)c(Cl)c4)c3c2)o1 [Lapatinib-Ditosylate] | 253 | 9
Nc1ccn([C@H]2CC[C@@H](CO)O2)c(=O)n1 [Zalcitabine] | 114 | -12.4
CCOC(=O)CCNc1cc(N2CCc3ccccc3CC2)nc(-c2ccccn2)n1 | 116 | -2.48
O=C(Nc1ccccc1)Nc1ccc(-c2ccc(C(=O)[C@@H]3CCC[C@H]3C(=O)O)cc2)cc1 | 128 | -11
O=C1NC(=O)C(=Cc2ccc(-c3ccc(F)cc3)o2)S1 (stereo in doubt) | 102 | -2.48
Cc1ccc(C(=O)NCCCCCC(=O)Nc2ccccc2N)cc1 [rg2833-rgfp109] | 101 | -3.05
O=C(Nc1cccc2cccnc12)c1ccc(N2C(=O)[C@@H]3[C@H](C2=O)[C@@H]2C=C[C@H]3C2)cc1 [iwr-1-endo] | 114 | -4.92
COc1cc2ncnc(Nc3cccc(Cl)c3)c2cc1OC [ag-1478-tyrphostin-ag-1478] | 157 | -12.9
NC(=O)N1c2ccccc2CC(=O)c2ccccc21 [Oxcarbazepine] | 103 | 2.97
COCCOC(=O)C1=C(C)NC(C)=C(C(=O)OC/C=C/c2ccccc2)C1c1cccc([N+](=O)[O-])c1 (centres undefined) [Cilnidipine] | 112 | 2.97
CCOC(=O)c1ccc(NC2CCCCC2)c(N)c1 [ferrostatin-1-fer-1] | 116 | -3.05
COc1ccc2cc(CCC(C)=O)ccc2c1 [nabumetone] | 103 | -2.2
O=C(O)CCCN1CCC(O[C@@H](c2ccc(Cl)cc2)c2ccccn2)CC1 [bepotastine-besilate] | 103 | -2.31
CN1C2CCCC1CC(NC(=O)c1nn(C)c3ccccc13)C2 (centres undefined) [Granisetron-Hydrochloride] | 103 | 3.72

From the supplement of paper PMC5662767
